What all share (assay): DAPPL (digital affinity profiling via proximity ligation, sequencing); 10 mM Tris-HCl pH 7.5, 50 mM NaCl, 1 mM DTT, 4% glycerol, room temperature, 30 min; GST-TFs on glutathione beads, 16-mer random dsDNA library, 0.1% formaldehyde crosslink after washing; high values mean tight binding
One assay deals with T1, FEV (Homo sapiens, UniProt Q99581 1-238).
T1 sequence: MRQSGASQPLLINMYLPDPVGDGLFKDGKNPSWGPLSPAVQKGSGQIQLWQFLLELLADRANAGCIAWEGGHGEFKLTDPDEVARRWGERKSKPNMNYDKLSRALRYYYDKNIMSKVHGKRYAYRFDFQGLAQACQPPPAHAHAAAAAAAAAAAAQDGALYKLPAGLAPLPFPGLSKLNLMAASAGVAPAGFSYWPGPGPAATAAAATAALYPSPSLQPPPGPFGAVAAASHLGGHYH
Particulars: protein: recombinant; tags: N-terminal GST; dsDNA, one strand shown. In a few lines: (§1)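 Binding signal is each hexamer's read frequency for a factor divided by its frequency in the tag-only sample. The factors were GST-fused human transcription factors from yeast, captured on glutathione beads, DNA-barcoded and pooled with that sample. Pools were incubated with 200 nmole of a random double-stranded 16-mer DNA library in Tris/NaCl/DTT/glycerol buffer at room temperature for 30 min, then washed, crosslinked with 0.1% formaldehyde, proximity-ligated with BsaI/T4 ligase (1 h, 37 °C), PCR-amplified and sequenced on an Illumina NextSeq500.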

The next assay has as its target ETV5 (Homo sapiens, UniProt P41161 1-510). Particulars: protein: recombinant; tags: N-terminal GST; dsDNA, one strand shown. The method, boiled down: as §1
A further assay addresses HSF1 (Homo sapiens, UniProt Q00613 1-529). Particulars: protein: recombinant; tags: N-terminal GST; chain copies: 3; dsDNA, one strand shown. In a few lines: as §1
The target of a further assay is T2, SPIC (Homo sapiens, UniProt Q8N5J4 1-248).
T2 sequence: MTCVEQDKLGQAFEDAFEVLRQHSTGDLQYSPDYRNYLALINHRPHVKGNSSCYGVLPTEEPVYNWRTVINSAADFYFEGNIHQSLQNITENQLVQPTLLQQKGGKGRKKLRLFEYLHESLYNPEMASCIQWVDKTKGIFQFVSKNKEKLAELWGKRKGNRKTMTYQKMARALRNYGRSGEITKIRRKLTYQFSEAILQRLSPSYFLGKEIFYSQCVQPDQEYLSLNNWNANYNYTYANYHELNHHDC
Particulars: protein: recombinant; tags: N-terminal GST; dsDNA, one strand shown. The method, boiled down:
as §1

In another assay the target is ELF4 (Homo sapiens, UniProt Q99607 1-663). The following applies: protein: recombinant; tags: N-terminal GST; dsDNA, one strand shown. The method, boiled down: as §1
ELF4, sequence (Q99607 whole entry): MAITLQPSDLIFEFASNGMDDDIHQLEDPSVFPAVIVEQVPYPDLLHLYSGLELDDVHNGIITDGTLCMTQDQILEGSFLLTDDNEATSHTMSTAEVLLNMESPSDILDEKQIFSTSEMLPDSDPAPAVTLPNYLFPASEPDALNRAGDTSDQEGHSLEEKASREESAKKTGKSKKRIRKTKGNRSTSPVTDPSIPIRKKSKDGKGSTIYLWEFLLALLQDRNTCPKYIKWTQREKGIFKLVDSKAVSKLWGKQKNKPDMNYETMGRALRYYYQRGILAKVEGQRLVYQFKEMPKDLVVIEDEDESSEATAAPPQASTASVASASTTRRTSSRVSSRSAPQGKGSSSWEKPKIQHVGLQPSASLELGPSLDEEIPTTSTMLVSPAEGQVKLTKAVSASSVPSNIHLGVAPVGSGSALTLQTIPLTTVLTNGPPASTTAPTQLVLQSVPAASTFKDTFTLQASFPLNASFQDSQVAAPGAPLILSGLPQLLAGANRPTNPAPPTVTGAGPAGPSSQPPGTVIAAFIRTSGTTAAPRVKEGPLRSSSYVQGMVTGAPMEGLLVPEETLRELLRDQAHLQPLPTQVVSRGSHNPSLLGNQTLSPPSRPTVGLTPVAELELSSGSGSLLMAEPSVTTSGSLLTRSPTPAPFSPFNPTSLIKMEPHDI
The target of a further assay is T3, ELK4 (Homo sapiens, UniProt P28324-2 1-405).
T3 sequence: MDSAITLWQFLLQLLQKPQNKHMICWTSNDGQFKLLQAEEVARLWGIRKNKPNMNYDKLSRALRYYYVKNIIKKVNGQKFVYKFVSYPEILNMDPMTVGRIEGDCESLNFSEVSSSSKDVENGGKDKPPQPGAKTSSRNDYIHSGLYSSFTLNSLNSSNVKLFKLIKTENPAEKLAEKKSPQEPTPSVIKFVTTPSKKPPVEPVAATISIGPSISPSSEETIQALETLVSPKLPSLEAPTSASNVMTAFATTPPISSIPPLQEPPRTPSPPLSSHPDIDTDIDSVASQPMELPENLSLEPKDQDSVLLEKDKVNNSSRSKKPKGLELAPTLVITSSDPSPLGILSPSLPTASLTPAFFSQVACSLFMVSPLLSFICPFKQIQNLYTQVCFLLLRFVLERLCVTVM
Particulars: protein: recombinant; tags: N-terminal GST; dsDNA, one strand shown. In a few lines: as §1

Another assay concerns the target T4, ETV2 (Homo sapiens, UniProt O00321 1-342).
T4 sequence: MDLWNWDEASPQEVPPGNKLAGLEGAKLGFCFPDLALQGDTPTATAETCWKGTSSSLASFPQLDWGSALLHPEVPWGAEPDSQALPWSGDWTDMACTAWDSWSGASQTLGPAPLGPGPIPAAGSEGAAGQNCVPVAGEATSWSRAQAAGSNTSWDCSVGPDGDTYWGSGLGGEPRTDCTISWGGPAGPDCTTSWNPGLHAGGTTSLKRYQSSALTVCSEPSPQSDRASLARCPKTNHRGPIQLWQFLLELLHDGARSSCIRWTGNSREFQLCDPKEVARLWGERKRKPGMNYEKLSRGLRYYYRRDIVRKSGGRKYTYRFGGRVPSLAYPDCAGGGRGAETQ
Particulars: protein: recombinant; tags: N-terminal GST; dsDNA, one strand shown. The method, boiled down: as §1

The next assay deals with T5, ELF3 (Homo sapiens, UniProt P78545 1-371).
T5 sequence: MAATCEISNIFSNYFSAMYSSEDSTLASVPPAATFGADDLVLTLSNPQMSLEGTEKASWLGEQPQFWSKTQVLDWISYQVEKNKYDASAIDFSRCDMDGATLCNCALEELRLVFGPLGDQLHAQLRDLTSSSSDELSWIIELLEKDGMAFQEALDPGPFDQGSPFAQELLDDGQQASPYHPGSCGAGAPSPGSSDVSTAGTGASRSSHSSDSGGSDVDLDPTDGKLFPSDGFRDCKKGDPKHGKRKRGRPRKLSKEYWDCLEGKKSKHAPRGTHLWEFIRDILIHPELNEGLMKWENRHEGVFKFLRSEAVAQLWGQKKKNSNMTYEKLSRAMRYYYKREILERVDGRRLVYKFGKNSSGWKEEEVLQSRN
Particulars: protein: recombinant; tags: N-terminal GST; dsDNA, one strand shown. In a few lines:
as §1

The target of the next assay is CRX (Homo sapiens, UniProt O43186 1-299). Particulars: protein: recombinant; tags: N-terminal GST; dsDNA, one strand shown. In a few lines: as §1
CRX, sequence (O43186 whole entry): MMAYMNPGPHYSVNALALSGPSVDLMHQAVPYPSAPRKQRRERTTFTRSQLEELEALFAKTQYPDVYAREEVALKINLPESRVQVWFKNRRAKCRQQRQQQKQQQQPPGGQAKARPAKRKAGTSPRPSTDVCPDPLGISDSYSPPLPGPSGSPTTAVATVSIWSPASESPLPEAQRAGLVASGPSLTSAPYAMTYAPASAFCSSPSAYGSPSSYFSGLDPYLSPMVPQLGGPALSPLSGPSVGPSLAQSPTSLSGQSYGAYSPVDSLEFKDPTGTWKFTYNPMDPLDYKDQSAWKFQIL
The target in a further assay is ETV1 (Homo sapiens, UniProt P50549 1-477). The following applies: protein: recombinant; tags: N-terminal GST; dsDNA, one strand shown. In a few lines: as §1
ETV1, sequence (P50549 whole entry): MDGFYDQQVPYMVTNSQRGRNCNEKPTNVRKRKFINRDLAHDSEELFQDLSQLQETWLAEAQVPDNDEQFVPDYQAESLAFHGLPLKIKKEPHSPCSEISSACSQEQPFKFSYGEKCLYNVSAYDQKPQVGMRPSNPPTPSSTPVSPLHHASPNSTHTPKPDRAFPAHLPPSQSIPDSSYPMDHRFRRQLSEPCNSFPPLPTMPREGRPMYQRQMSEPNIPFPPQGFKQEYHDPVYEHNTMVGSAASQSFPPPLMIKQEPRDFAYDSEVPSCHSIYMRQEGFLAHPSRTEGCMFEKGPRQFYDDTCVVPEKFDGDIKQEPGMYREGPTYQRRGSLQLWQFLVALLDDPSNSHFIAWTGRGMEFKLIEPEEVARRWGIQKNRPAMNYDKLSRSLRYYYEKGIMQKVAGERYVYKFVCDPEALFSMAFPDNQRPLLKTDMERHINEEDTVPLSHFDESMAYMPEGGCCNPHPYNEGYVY
Another assay has as its target T6, ERF (Homo sapiens, UniProt P50548 1-548).
T6 sequence: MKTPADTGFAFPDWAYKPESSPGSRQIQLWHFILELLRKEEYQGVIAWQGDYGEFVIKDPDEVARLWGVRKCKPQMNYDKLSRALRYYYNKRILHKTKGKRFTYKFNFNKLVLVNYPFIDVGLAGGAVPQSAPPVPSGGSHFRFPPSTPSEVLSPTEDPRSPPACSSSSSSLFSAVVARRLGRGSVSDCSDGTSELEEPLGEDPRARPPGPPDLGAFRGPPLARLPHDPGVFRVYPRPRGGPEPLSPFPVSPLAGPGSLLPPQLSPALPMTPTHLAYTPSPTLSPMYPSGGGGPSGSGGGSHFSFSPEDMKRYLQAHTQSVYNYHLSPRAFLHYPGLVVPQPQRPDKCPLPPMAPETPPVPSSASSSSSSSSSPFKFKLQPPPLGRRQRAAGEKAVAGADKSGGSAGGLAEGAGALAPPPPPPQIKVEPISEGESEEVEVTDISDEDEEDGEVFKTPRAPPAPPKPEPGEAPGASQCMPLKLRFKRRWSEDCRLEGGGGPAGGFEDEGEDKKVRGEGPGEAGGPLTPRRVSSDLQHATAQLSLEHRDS
The following applies: protein: recombinant; tags: N-terminal GST; dsDNA, one strand shown. The method, boiled down: as §1

The target in a further assay is T7, ETV3L (Homo sapiens, UniProt Q6ZN32 1-361).
T7 sequence: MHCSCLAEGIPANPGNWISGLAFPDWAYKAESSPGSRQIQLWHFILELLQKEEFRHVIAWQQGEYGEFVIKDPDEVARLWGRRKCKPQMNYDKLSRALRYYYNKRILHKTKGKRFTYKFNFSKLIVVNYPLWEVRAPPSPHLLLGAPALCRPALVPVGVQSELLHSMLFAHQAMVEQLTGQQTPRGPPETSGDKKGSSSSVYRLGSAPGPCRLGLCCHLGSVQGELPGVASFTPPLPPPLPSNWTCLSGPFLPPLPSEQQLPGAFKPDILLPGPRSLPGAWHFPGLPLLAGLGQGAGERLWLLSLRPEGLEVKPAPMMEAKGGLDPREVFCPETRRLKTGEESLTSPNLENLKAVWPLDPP
Particulars: protein: recombinant; tags: N-terminal GST; dsDNA, one strand shown. The method, boiled down:
as §1

A further assay deals with T8, ETS2 (Homo sapiens, UniProt P15036 1-469).
T8 sequence: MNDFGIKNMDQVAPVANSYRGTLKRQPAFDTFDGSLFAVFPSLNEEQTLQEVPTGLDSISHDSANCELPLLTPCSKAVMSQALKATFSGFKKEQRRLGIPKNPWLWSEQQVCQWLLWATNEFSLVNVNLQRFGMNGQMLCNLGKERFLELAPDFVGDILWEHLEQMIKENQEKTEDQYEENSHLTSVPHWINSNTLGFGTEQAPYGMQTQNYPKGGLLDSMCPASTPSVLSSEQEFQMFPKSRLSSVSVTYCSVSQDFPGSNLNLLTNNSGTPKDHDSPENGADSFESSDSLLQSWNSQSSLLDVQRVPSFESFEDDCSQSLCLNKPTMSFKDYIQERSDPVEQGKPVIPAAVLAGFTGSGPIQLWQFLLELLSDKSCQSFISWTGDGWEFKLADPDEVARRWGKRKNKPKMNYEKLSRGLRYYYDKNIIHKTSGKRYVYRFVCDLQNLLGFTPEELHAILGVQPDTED
Particulars: protein: recombinant; tags: N-terminal GST; dsDNA, one strand shown. In a few lines: as §1

The target in another assay is T9, SPDEF (Homo sapiens, UniProt O95238 1-335).
T9 sequence: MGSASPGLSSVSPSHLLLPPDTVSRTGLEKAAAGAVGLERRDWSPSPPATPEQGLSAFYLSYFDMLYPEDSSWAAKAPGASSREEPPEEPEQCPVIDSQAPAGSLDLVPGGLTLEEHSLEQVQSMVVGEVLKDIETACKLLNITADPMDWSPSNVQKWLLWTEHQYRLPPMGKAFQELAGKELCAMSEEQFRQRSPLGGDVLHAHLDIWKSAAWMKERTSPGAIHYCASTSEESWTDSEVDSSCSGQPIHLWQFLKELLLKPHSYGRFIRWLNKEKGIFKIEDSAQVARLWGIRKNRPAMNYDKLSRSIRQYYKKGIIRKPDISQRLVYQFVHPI
Particulars: protein: recombinant; tags: N-terminal GST; dsDNA, one strand shown. The method, boiled down: as §1

A further assay concerns the target T10, ETV7 (Homo sapiens, UniProt Q9Y603 1-341).
T10 sequence: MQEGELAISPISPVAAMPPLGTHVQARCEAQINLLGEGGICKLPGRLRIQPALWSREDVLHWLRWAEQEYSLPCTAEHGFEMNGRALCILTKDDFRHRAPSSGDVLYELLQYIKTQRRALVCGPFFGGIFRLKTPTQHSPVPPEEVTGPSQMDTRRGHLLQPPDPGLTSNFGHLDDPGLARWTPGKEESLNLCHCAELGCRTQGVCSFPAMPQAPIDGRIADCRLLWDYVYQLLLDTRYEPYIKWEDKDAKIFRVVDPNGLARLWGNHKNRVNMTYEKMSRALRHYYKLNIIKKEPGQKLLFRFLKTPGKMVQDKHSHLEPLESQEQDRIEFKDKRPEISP
Particulars: protein: recombinant; tags: N-terminal GST; dsDNA, one strand shown. In a few lines:
as §1

A further assay concerns the target T11, ELF5 (Homo sapiens, UniProt Q9UKW6-2 1-255).
T11 sequence: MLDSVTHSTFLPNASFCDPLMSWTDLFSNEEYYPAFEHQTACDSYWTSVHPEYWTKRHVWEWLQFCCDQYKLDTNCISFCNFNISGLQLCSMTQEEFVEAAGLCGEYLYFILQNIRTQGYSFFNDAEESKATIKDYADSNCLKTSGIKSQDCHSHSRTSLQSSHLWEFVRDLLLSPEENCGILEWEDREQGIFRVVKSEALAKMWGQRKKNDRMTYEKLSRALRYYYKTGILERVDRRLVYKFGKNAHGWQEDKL
Particulars: protein: recombinant; tags: N-terminal GST; dsDNA, one strand shown. In a few lines:
as §1

A further assay has as its target T12, ETV3 (Homo sapiens, UniProt P41162-2 1-143).
T12 sequence: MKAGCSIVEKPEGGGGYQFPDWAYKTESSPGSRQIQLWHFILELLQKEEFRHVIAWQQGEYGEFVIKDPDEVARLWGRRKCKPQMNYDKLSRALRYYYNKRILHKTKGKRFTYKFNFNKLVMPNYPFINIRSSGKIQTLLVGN
Particulars: protein: recombinant; tags: N-terminal GST; dsDNA, one strand shown. In a few lines: as §1

In the next assay the target is ETV6 (Homo sapiens, UniProt P41212 1-452). The following applies: protein: recombinant; tags: N-terminal GST; dsDNA, one strand shown. The method, boiled down: as §1
ETV6, sequence (P41212 whole entry): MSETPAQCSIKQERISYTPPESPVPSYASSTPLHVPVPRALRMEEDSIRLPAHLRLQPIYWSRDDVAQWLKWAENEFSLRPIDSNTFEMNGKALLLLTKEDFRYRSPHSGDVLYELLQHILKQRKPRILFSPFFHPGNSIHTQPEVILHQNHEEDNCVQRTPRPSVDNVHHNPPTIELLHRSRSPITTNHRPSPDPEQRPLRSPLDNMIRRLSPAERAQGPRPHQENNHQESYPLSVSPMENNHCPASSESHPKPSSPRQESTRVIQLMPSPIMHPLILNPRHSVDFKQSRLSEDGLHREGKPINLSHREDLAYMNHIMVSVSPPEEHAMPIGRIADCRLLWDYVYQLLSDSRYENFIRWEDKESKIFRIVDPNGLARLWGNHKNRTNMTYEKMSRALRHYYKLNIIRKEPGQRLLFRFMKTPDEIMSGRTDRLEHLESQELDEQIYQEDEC

HSF1, sequence (Q00613 whole entry): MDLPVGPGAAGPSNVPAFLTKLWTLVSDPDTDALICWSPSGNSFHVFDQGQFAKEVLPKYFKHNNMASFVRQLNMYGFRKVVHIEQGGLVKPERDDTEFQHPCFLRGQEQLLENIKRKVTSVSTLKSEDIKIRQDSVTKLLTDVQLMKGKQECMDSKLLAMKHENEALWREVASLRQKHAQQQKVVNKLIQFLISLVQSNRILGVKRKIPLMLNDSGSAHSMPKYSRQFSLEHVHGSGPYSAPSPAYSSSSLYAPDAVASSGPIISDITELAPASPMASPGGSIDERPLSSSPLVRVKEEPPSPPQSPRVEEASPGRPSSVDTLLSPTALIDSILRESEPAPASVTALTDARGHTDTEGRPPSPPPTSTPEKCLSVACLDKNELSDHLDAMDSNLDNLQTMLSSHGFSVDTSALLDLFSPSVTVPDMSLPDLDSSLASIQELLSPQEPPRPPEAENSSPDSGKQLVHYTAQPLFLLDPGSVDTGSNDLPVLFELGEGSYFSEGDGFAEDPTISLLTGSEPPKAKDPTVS
ETV5, sequence (P41161 whole entry): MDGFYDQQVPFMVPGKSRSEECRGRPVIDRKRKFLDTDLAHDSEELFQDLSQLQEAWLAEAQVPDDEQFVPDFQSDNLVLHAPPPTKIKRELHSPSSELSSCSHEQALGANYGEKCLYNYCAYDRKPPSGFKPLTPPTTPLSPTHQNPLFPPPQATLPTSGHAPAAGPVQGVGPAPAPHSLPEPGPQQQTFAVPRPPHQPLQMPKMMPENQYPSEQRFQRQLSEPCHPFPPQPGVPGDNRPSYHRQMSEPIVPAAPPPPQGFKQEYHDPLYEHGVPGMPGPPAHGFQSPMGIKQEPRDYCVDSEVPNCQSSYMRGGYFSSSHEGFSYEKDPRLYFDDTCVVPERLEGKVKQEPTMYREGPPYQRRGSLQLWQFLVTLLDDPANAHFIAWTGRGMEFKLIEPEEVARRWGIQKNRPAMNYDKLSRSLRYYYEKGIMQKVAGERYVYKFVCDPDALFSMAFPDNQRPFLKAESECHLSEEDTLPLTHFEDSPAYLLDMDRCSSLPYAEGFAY

Take TTATGG: the binding signal with FEV was 1.33 fold enrichment (6-mer frequency, TF over GST control); in the assay with ETV5 it was 1.39 fold enrichment (6-mer frequency, TF over GST control); with HSF1, 1.74 fold enrichment (6-mer frequency, TF over GST control); with SPIC, 1.53 fold enrichment (6-mer frequency, TF over GST control); with ELF4, 1.31 fold enrichment (6-mer frequency, TF over GST control); with ELK4 it was 1.24 fold enrichment (6-mer frequency, TF over GST control). The binding signal in the assay with ETV2 was 1.45 fold enrichment (6-mer frequency, TF over GST control); with ELF3 it was 1.53 fold enrichment (6-mer frequency, TF over GST control); with CRX, 2.62 fold enrichment (6-mer frequency, TF over GST control); with ETV1, 1.41 fold enrichment (6-mer frequency, TF over GST control); with ERF, 1.31 fold enrichment (6-mer frequency, TF over GST control); with ETV3L, 1.32 fold enrichment (6-mer frequency, TF over GST control). For the same sequence, the binding signal with ETS2 was 1.26 fold enrichment (6-mer frequency, TF over GST control); with SPDEF, 1.26 fold enrichment (6-mer frequency, TF over GST control); with ETV7 it was 1.36 fold enrichment (6-mer frequency, TF over GST control); with ELF5 it was 1.28 fold enrichment (6-mer frequency, TF over GST control); with ETV3, 1.44 fold enrichment (6-mer frequency, TF over GST control); in the assay with ETV6, 1.35 fold enrichment (6-mer frequency, TF over GST control).

The values are drawn from article PMC7862700, “An all-to-all approach to the identification of sequence-specific readers for epigenetic DNA modifications on cytosine”.
